T cruzi growth-1: blocks T. cruzi growth in NIH3T3 culture | T. cruzi beta-gal in NIH3T3, GalScreen luminescence, 90 h | inhibition, % at 8.34 µM | hit rate 5.9% among 77,000 | AID 624255;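 active = mean inhibition above about 93%, with at least 55% of replicates each passing it, limit read from the data, passing the limit was not always enough; inconclusive = only one of those two conditions holds; inactive = neither condition holds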
Pf Dd2 inh: blocks growth of Plasmodium falciparum Dd2 parasites | P. falciparum Dd2 growth, SYBR Green, 72 h; active compounds read low | activity change, % at 10 µM | hit rate 2.3% among 94,000 | AID 1159554; in the data active = activity change below about -80%; inconclusive = no clear call, values can overlap the other calls
C diff growth: C. difficile growth inhibition | Clostridium difficile clinical isolate growth, OD600, 24 h; active compounds read low | growth activity, negative = inhibition, % at 16 µg/mL (by protocol) | hit rate 0.25% among 86,000 | AID 1259249;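 active = mean growth activity at or below -80% and every replicate also at or below -80%; inconclusive = mean at or below -80% but some replicate above -80%; inactive = mean growth activity above -80%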
T cruzi growth-2: Trypanosoma cruzi proliferation inhibition | shares compounds with T cruzi growth-1 | T. cruzi beta-gal in NIH3T3, GalScreen luminescence, 90 h | inhibition, % at 8.35 µM | hit rate 72% among 5,600;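 active = mean replicate inhibition above about 95% and at least 55% of replicates individually reaching it, limit read from the data; inconclusive = only one of the two criteria is met; inactive = neither criterion is met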
T cruzi growth-3: Trypanosoma cruzi proliferation inhibition; hit rate 21% among 5,600; T. cruzi beta-gal in NIH3T3, GalScreen luminescence, 90 h; AID 651740; shares compounds with T cruzi growth-1; inhibition, % at 2.09 µM;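 active = mean inhibition above about 95%, with at least 55% of replicates also reaching it, limit read from the data; inconclusive = meets just one of the two conditions; inactive = meets neither condition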
NIH3T3 tox: NIH/3T3 (mouse) viability loss; shares compounds with T cruzi growth-1; NIH/3T3 viability, CellTiter-Glo ATP luminescence, 90 h; cytotoxicity (signal decrease), % at 8.35 µM; hit rate 14% among 5,600;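 active = mean signal decrease across replicates above about 35% based on untreated-well scatter, with enough replicates individually passing, limit read from the data; inconclusive = no rule stated though some were filed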
NIH3T3 tox 2: cytotoxicity in mouse NIH/3T3 fibroblasts; hit rate 56% among 5,600; inhibition, % at 24.9 µM; AID 651744; NIH/3T3 viability, CellTiter-Glo ATP luminescence, 90 h; shares compounds with T cruzi growth-1;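 active = mean loss of cell viability signal at or above a set limit, and enough replicates individually reaching it; inconclusive = meets only the mean limit or only the replicate share; inactive = meets neither condition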
Large screens that a line does not name were inactive (follow-up assays come after a bar, where shown). Hits are enriched below; roughly 6.7% of the tested compounds scored in any of these assays.

CCc1csc(N2[C@H](C#N)[C@H](c3ccc(-c4ccc(F)cc4)cc3)[C@@H]2CO)n1	T cruzi growth-1 102 | T cruzi growth-2 101 | T cruzi growth-3 110 | NIH3T3 tox inactive | NIH3T3 tox 2 37
CO[C@H](CN(C)Cc1ccc(-c2ccccn2)cc1)[C@@H](C)CN(C(=O)Nc1ccc(F)cc1)[C@H](C)CO	none (no result: C diff growth)
O=C(C[C@@H]1CC[C@@H](NC(=O)Nc2cc(F)ccc2F)[C@@H](CO)O1)Nc1ccc(-c2ccccc2)cc1	none (no result: C diff growth)
COc1ccc2c3c(n(C)c2c1)[C@@H](CO)N(C(=O)Nc1ccccc1F)CC31CN(C)C1	none (no result: T cruzi growth-1, C diff growth)
O=C(c1ccc(F)cc1)N1CCCCN2[C@H](CO)[C@H](c3ccc(-c4ccc(F)cc4)cc3)[C@H]2C1	T cruzi growth-1 107.1 | T cruzi growth-2 103.2 | T cruzi growth-3 inactive | NIH3T3 tox inactive | NIH3T3 tox 2 105.5
COc1ccc(NC(=O)Nc2ccc3c(c2)C(=O)N([C@@H](C)CO)C[C@H](C)[C@@H](CN(C)S(=O)(=O)c2ccc(F)cc2)OCCCC[C@H](C)O3)cc1	none
CO[C@@H](CN(C)S(=O)(=O)c1cccc(Cl)c1)[C@H](C)CN([C@@H](C)CO)S(=O)(=O)c1ccc(Cl)cc1	T cruzi growth-1 103 (no result: C diff growth) | T cruzi growth-2 inconclusive | T cruzi growth-3 inactive | NIH3T3 tox inconclusive | NIH3T3 tox 2 76
C[C@H](CO)N1C[C@H](C)[C@@H](CN(C)Cc2ccc3c(c2)OCO3)Oc2ccc(NC(=O)CCCCCC(=O)Nc3ccccc3N)cc2CC1=O	T cruzi growth-1 101 | T cruzi growth-2 109 | T cruzi growth-3 inactive | NIH3T3 tox inactive | NIH3T3 tox 2 inactive
C[C@H](CO)N1C[C@H](C)[C@@H](CN(C)S(=O)(=O)c2ccc(C(F)(F)F)cc2)OCc2ccccc2-c2ccccc2C1=O	T cruzi growth-1 102 | T cruzi growth-2 102 | T cruzi growth-3 inactive | NIH3T3 tox inactive | NIH3T3 tox 2 54
CN1C(=O)c2cc(NC(=O)c3ccc(F)cc3)ccc2OC[C@@H]2O[C@H](CC(=O)N3CCOCC3)CC[C@H]21	none
C[C@@H]1CCCCO[C@@H](CN(C)S(=O)(=O)c2ccc(F)cc2)[C@H](C)CN([C@@H](C)CO)C(=O)c2cc(NC(=O)Nc3ccc(C(F)(F)F)cc3)ccc2O1	T cruzi growth-1 100 (no result: C diff growth) | T cruzi growth-2 109 | T cruzi growth-3 114 | NIH3T3 tox inactive | NIH3T3 tox 2 inactive
CC=Cc1ccc2n(c1=O)C[C@@H]1[C@@H](CO)[C@H](C(=O)NCC)[C@H]2N1Cc1nccs1 (mixture of isomers)	none
Cc1ccc(S(=O)(=O)N(C)C[C@H]2OCCCC[C@@H](C)Oc3ccc(NC(=O)Cc4ccccc4)cc3C(=O)N([C@@H](C)CO)C[C@@H]2C)cc1	T cruzi growth-1 112 (no result: C diff growth) | T cruzi growth-2 106 | T cruzi growth-3 inactive | NIH3T3 tox inactive | NIH3T3 tox 2 49
COc1ccc(CN(C)C[C@H]2OCCCC[C@H](C)Oc3ccc(NC(=O)Nc4ccc(C(F)(F)F)cc4)cc3C(=O)N([C@H](C)CO)C[C@@H]2C)cc1	none
COc1cccc(-c2ccc([C@H]3[C@H]4CN(C(=O)c5ccc6c(c5)OCO6)CCCCN4[C@H]3CO)cc2)c1	none
COc1cccc(-c2ccc3c(c2)[C@H]2[C@H](CCN2S(=O)(=O)c2cn(C)cn2)[C@@H](CO)N3)c1	none
CC(C)NC(=O)N(C)C[C@@H]1Oc2cc(C#Cc3ccccn3)ccc2S(=O)(=O)N([C@@H](C)CO)C[C@@H]1C	T cruzi growth-1 inconclusive | T cruzi growth-2 inactive | T cruzi growth-3 inactive | NIH3T3 tox inactive | NIH3T3 tox 2 inactive
Cc1noc(C)c1NC(=O)Nc1ccc2c(c1)C(=O)N([C@@H](C)CO)C[C@H](C)[C@@H](CN(C)C(=O)Nc1c(C)noc1C)O2	none
CNC[C@H]1Oc2ccc(NS(=O)(=O)c3ccc(Cl)cc3)cc2C(=O)N([C@H](C)CO)C[C@H]1C	none (no result: T cruzi growth-1)
C[C@@H]1CCCCO[C@@H](CN(C)S(=O)(=O)c2ccc(Cl)cc2)[C@@H](C)CN([C@@H](C)CO)C(=O)c2cc(NC(=O)Nc3ccc(F)cc3)ccc2O1	none
C/C=C/c1ccc([C@@H]2[C@@H](CO)N(Cc3ccccn3)[C@H]2CNC(C)=O)cc1	none
C[C@@H]1CN([C@H](C)CO)C(=O)c2cc(NC(=O)Cc3cn(C)c4ccccc34)ccc2O[C@@H]1CN(C)Cc1ccc(Oc2ccccc2)cc1	T cruzi growth-1 96 | T cruzi growth-2 101 | T cruzi growth-3 inactive | NIH3T3 tox inactive | NIH3T3 tox 2 53
